Reference: PubChem BioAssay AID1671189 (National Center for Advancing Translational Sciences (NCATS), 2021)
Out of some 1,100 compounds screened, about 70 (6%) were called active. Not shown: some 22% with an inconclusive outcome. This is one part of a sample in which actives are shown more often than they occur. Calls come from the whole dose curve; as a rule, active = well fitted curve in the direction sought with a large enough effect; inconclusive = small, poorly fitted or top-dose-only effect, or another doubt; inactive = no such curve, though single readings can be large or run the other way.

Target: Polyunsaturated fatty acid lipoxygenase ALOX12 (Homo sapiens) (UniProt P18054)
Assay: Confirmatory qHTS assay for inhibitors of human arachidonate 12S-lipoxygenase (ALOX12): Round 2
Conditions: purified human 12-LOX, xylenol orange absorbance; series mostly up to 125 µM; activity change, negative = inhibition: at the top concentration
Summary of the method: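 Purified human enzyme (150 nM) in 25 mM Hepes, 0.01% Triton X-100, pH 7.0, preincubated 15 min with compound, then 40 uM arachidonic acid for 30 min at room temperature. Hydroperoxide detected by Fe-XO, read as 573/405 nm absorbance ratio.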
% is set by controls: 0 for no effect and ±100 for the full control effect; potency is the fitted concentration of half-maximal effect.

Chain of Polyunsaturated fatty acid lipoxygenase ALOX12 (Homo sapiens) (P18054 whole entry, looked up): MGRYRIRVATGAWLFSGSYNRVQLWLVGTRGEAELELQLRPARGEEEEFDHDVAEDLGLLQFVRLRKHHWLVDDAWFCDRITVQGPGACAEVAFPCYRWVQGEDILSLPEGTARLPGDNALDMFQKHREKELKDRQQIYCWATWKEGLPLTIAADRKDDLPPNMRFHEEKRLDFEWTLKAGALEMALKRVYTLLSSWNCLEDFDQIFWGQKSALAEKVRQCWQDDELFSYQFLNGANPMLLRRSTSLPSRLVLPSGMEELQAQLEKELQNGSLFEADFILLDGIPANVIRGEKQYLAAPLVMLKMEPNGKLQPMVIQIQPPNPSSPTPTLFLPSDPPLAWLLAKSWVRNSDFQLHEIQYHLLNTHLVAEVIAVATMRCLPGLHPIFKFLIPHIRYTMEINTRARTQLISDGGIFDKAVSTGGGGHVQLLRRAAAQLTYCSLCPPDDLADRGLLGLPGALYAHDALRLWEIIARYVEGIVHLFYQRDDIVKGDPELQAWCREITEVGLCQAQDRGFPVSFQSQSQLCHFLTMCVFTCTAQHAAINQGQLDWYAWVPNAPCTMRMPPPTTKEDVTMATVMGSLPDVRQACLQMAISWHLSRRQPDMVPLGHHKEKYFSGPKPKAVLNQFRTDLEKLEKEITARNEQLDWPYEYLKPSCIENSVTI

| Structure (SMILES) | activity change, negative = inhibition | Potency |
| --- | --- | --- |
| O=C(c1ccc(Cl)cc1)N1CC2(CCCN(Cc3ccccn3)C2)Cc2ccccc21 (configuration not stated) | -27.8% (inactive) | – |
| O=C(Nc1ccc(Oc2ccccc2)cc1)O[C@@H]1CO[C@H]2[C@@H]1OC[C@@H]2NS(=O)(=O)c1ccc(Cl)cc1 | – | 5.01 µM (active) |
| COc1cccc(CC(=O)N2CC(CO)C3(CCNCC3)C2)c1 (configuration not stated) | -11.8% [at 64.5 µM] (inactive) | – |
| CC(=O)N1Cc2ccccc2OC2(CCN([S+](C)(=O)[O-])CC2)C1 | -1.67% (inactive) | – |
| CCOCCCNc1ncnc2c1CN(C1CCNCC1)C(=O)CN2C | -15.7% (inactive) | – |
| COc1ccc(N=C2S[C@H]3[C@H]([C@@H](O)[C@H](O)C[C@@H]3C(N)=O)N2CC2CCCCC2)cc1 | -10.7% [at 64.5 µM] (inactive) | – |
| COc1cccc(-c2ccc(CN)cc2)c1 | -0.015% (inactive) | – |
| O=C1NCc2ccccc2CC12CCCN2Cc1ccsc1 (configuration not stated) | -13.5% (inactive) | – |
| Cc1ccc2nc(C3CCCN(Cc4ccccc4)C3)[nH]c(=O)c2c1 (configuration not stated) | -22% (inactive) | – |
| CCCC(=O)N1Cc2ccccc2CC2(CCN(Cc3ccccc3)CC2)C1 | -3.28% (inactive) | – |
| O=C(C1CCCC1)N1CC2(CCN(Cc3ccc(Cl)cc3)C2)Cc2ccccc21 (configuration not stated) | – | 6.22 µM (active) |
| O=C(O)c1cccc(-c2cnc3ccccc3c2)c1 | -20.4% (inactive) | – |
| O=C1NCc2ccccc2CC12CCN(Cc1ccc(Cl)cc1)CC2 | -21.7% (inactive) | – |
| C#CCN(C)C(=O)[C@@H]1CCCN1[C@H](CC(C)C)C(=O)NC | -7.98% [at 64.5 µM] (inactive) | – |
| CCCCNc1oc(-c2cccc3ccccc23)nc1C#N | – | 19.3 µM (active) |
| CCOC(=O)c1c(NC(=O)CSc2nnnn2-c2ccc(OC)cc2)sc(C)c1C | -14.4% [at 64.5 µM] (inactive) | – |
| CN(C)CCCC(=O)N1Cc2ccccc2CC2(CCCCN2CC2CCNCC2)C1 (configuration not stated) | -14.8% (inactive) | – |
| CN1CC(=O)N(C2CCCNC2)Cc2c1ncnc2N1CCN(Cc2ccccc2)CC1 (configuration not stated) | -24.9% (inactive) | – |
| CC(=O)NC(C)c1cc(F)c2cccnc2c1O (configuration not stated) | – | 17.2 µM (active) |

| Structure (SMILES) | activity change, negative = inhibition | Potency |
| --- | --- | --- |
| CC(C)C(=O)N1Cc2ccccc2CC2(CCCCN2CC2CCNC2)C1 (configuration not stated) | -15.4% (inactive) | – |
| O=C(N1CCCC1)N1CCN(c2ccc(Cl)nn2)C(=O)C1 | -25.5% (inactive) | – |
| NCC(=O)N1Cc2ccccc2CC2(CCCCN2CC2CCOCC2)C1 (configuration not stated) | 2.3% (inactive) | – |
| COCCNC(=O)c1cc(C2CC2)nc2onc(C3CCCN3)c12 (configuration not stated) | -17.5% (inactive) | – |
| Cc1nc(N2CCC(C(=O)NCc3ccc(C(C)C)cc3)CC2)cc(C(F)(F)F)n1 | -13.4% [at 64.5 µM] (inactive) | – |
| Fc1ccc(OC2CN(Cc3ccc(C(F)(F)F)cc3)C2)cc1F | -5.08% (inactive) | – |
| CNC(=O)[C@@H](C1CCCCC1)N1CCC[C@H]1C(=O)N1CCC1 | – | 15.8 µM (active) |
| O=C1NC2(Cc3ccccc31)CN(C(=O)c1ccc3c(c1)OCO3)C2 | -19.5% (inactive) | – |
| CN(C)CCCC(=O)N1Cc2ccccc2CC2(CCCCN2Cc2ccccc2)C1 (configuration not stated) | -27.8% (inactive) | – |
| CN1CC(=O)N(C2CCNCC2)Cc2c1ncnc2N1CCc2ccccc2C1 | -19% (inactive) | – |
| O=C1NC(=NC2CCCC2)C2(CCN(CC3CC3)C2)N1c1cccnc1 (configuration not stated) | -8.29% (inactive) | – |
| COc1ccc(CNc2ncnc3c2CN(C2CCCNC2)C(=O)CN3C)cc1 (configuration not stated) | -15.2% (inactive) | – |
| Nc1ccccc1CN1CCCC2(Cc3ccccc3CNC2=O)C1 (configuration not stated) | -0.411% (inactive) | – |
| Cc1cc(C)cc(CN2CCC3(Cc4ccccc4CNC3=O)C2)c1 (configuration not stated) | -13.7% (inactive) | – |
| CCC(=O)N1Cc2ccccc2CC2(CCCN(CC3CCNCC3)C2)C1 (configuration not stated) | -7.83% (inactive) | – |
| CN1CC(=O)N(C2CNC2)Cc2c(NC3CC3)ncnc21 | 5.35% (inactive) | – |
| O=C1NCc2ccccc2CC12CCN(Cc1ccc(F)c(Cl)c1)CC2 | -23.5% (inactive) | – |
| COc1ccccc1-c1ccc(CN2CCCC(c3nc4ccc(F)cc4c(=O)[nH]3)C2)cc1 (configuration not stated) | -29.2% (inactive) | – |
